# Assay results as given in ChEMBL document CHEMBL4513149, “CO-ADD screening of MMV (CH) - MMV compounds” (2021).
# Entries with a potency or affinity are not part of this list.
# Columns and labels:
# Staphylococcus aureus = details: Concentration 20 uM; ASSAY_TEST Inhibition of Bacterial Growth; detection method Absorption (OD600); MEDIA CAMHB; plate type 384well; NBS; CORNING #3640; time 18 hr
# Escherichia coli = details: Concentration 20 uM; ASSAY_TEST Inhibition of Bacterial Growth; detection method Absorption (OD600); MEDIA CAMHB; plate type 384well; NBS; CORNING #3640; time 18 hr
Structure (SMILES),Inhibition (Staphylococcus aureus),Inhibition (Escherichia coli)
CC(=O)Oc1ccccc1C(=O)Nc1ncc([N+](=O)[O-])s1 [NITAZOXANIDE],50.75%,-2.79%
CO[C@@H](C(=O)N1Cc2[nH]nc(NC(=O)c3ccc(N4CCN(C)CC4)cc3)c2C1)c1ccccc1 [DANUSERTIB],12.13%,1.94%
Cc1cccc(C(=O)Nc2ccnc(N(C)C3CCN(CC(C)C)CC3)c2)c1,17.27%,7.9%
Cc1nn(Cc2ccccc2)c(Cl)c1C(=O)NC1CCCCCC1,11.91%,1.54%
CNCCC(Oc1ccc(C(F)(F)F)cc1)c1ccccc1 (stereo not given) [FLUOXETINE],7.53%,3%
Cc1cc(C2=NOC(c3cc(Cl)c(F)c(Cl)c3)(C(F)(F)F)C2)ccc1C(=O)NCc1ccc2c(c1)C(C)(C)OB2O (stereo not given),14.07%,6.28%
CC1(C)OB(O)c2ccc(C3=NOC(c4cc(Cl)c(F)c(Cl)c4)(C(F)(F)F)C3)cc21 (stereo not given),15.02%,11.05%
Nc1c2c(nc3sc4c(c13)CCCC4)CCCC2,6.99%,-4.01%
CO[C@@H]1CN(c2ccc(C#CC3(O)CN4CCC3CC4)c(Cc3ccccc3)n2)C[C@H]1O (stereo not given in full),-11.47%,-3.76%
Cc1nn(C)c(C)c1NS(=O)(=O)c1c(Cl)cc(-c2ccnc(N3CCNCC3)c2)cc1Cl,12.75%,5.87%
